Rows were chosen to be rich in hits. Some 21% of all compounds tested hit in one or more screens of this group.
IL1B secr inh = qHTS for Inhibitors of Inflammasome Signaling: IL-1-beta AlphaLISA Primary Screen; THP-1 LPS/ATP IL-1B secretion, AlphaLISA, 16 h; stronger effect = lower value; activity change, % at 57.5 µM; hit rate 4.7% among 360,000; in the data active = activity change below about -50%; inconclusive = mostly about -30% to -49%
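Secreted IL-1B measured by AlphaLISA bead assay after 16 h compound exposure of THP-1 cells; compounds (final up to 57.5 uM) added 1 h before LPS (250 ng/mL) and ATP (1.25 mM) stimulation; lower signal means less secretion.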
DT40 TDP1 no CPT = qHTS for Inhibitors of human tyrosyl-DNA phosphodiesterase 1 (TDP1): qHTS in cells in absence of CPT | hit rate 15% among 420,000 | Potency, µM (top dose mostly 46.2 µM), actives largely listed as inhibitors | DT40 Tdp1-/- hTDP1 cells, no CPT, ATP luminescence, 48 h; note: nearly all actives have a fitted effect of over 55% in size
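Cells were dispensed at 400 per well, compounds added by pin tool, plates incubated ≥48 hr at 37 °C, then CellTiter-Glo added for 30 min at room temperature before luminescence reading. Line: DT40 Tdp1-/- complemented with hTDP1; camptothecin omitted.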
DRD3 agonist = qHTS of D3 Dopamine Receptor Agonist: qHTS; D(3) dopamine receptor (Homo sapiens), P35462; D3R DiscoveRx beta-arrestin cells, luminescence, 90 min; max activation, %; hit rate 0.58% among 410,000; in the data active = max activation above about 30%
Target sequence (P35462 whole entry, looked up): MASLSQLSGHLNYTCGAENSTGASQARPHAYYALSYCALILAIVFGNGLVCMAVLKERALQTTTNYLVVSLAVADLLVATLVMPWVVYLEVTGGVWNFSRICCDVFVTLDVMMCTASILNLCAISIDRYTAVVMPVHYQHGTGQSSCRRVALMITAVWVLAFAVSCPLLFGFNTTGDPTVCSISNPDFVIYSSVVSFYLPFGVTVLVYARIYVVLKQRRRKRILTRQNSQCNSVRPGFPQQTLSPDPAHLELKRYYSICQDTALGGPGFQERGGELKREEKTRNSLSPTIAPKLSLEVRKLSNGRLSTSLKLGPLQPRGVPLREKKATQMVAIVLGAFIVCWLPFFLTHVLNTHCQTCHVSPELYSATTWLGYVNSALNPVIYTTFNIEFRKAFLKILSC
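Agonist mode: compounds and dopamine controls were applied to plated cells for 90 min at 37 degrees C after an overnight attachment at 1500 cells/well. Luminescent read-out followed 30 - 60 minutes at room temperature with DiscoveRx detection reagent.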
D3 antag = qHTS of D3 Dopamine Receptor Antagonist: qHTS. D(3) dopamine receptor (Homo sapiens), P35462. D3R cells, DiscoveRx beta-arrestin luminescence, antagonist mode; stronger effect = lower value. max response, negative = inhibition, %. hit rate 2.5% among 360,000; in the data active = max response below about -50%; inconclusive = no clear call, values can overlap the other calls
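Cells plated overnight at 1500 cells/well, then exposed to library compounds with dopamine controls for 90 minutes at 37 degrees C. DiscoveRx reagent added for 30–60 minutes at room temperature; luminescence read, quantitative HTS format.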
TDP1 cell CPT = qHTS for Inhibitors of human tyrosyl-DNA phosphodiesterase 1 (TDP1): qHTS in cells in presence of CPT | Potency, µM (doses to about 46.2 µM), actives largely listed as inhibitors | chicken DT40 Tdp1-/-;hTDP1 cells + 20 nM CPT, ATP luminescence, 48 h | hit rate 12% among 420,000; note: nearly all actives have a fitted effect of over 55% in size
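Chicken DT40 Tdp1-/- cells complemented with human TDP1, 400 cells/well, exposed to compounds plus 20 nM camptothecin for at least 48 h at 37 C; viability read as ATP content by CellTiter-Glo luminescence.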
ClpP mod = qHTS Assay for Activators of ClpP; ATP-dependent Clp protease proteolytic subunit (Bacillus subtilis (strain 168)), P80244; purified B. subtilis ClpP, FRET peptide cleavage, 20 min; hit rate 1.9% among 340,000; Potency, µM (top dose mostly 57.5 µM); AID 651965, 2013; active = well fitted falling curve with a large enough effect; inconclusive = small, poorly fitted or top-dose-only effect; inactive = no such curve, though single readings can be large or run the other way; note: the source files actives as falling curves though it sought activators and does not explain the sign; nearly all actives have a fitted effect of over 65% in size
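FRET quenching reversal measured ClpP activation: 10 microg/mL B. subtilis ClpP at pH 8 with the FRET-FV decapeptide, read at 430 nm after 320 nm excitation. The 20-min minus 0-min signal was scaled between DMSO/no-enzyme wells and ADEP (5.8 microM final).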
Numbers stand for hits; 0 = inactive; ? = inconclusive; - = not tested or not shown; ! = not active in a repeat; [ ] = another dose, or the depositor's remark. Unless noted, calls come from the whole dose curve; as a rule, active = well fitted inhibition curve with a large enough effect; inconclusive = small, poorly fitted or top-dose-only effect; inactive = flat fitted curve, though single readings scatter.

SMILES | IL1B secr inh | DT40 TDP1 no CPT | DRD3 agonist | D3 antag | TDP1 cell CPT | ClpP mod
CN(C)C(CNc1ccc(C(F)(F)F)cn1)c1ccccc1 (configuration not stated) | 0 | 0 | 0 | -59 | ? | -
CCOc1cc2[nH]c(=S)n(C(C)C)c(=O)c2cc1OCC | 0 | ? | 0 | 0 | 18.4µM | 0
COc1ccc(NC(=O)c2cc(=O)c3cc(C)cc(C)c3o2)cc1 | - | ? | 0 | - | ? | 0
O=C(O)c1sccc1Oc1ccc(NS(=O)(=O)c2cccc(F)c2)cc1 | 0 | 0 | 0 | 0 | 0 | -
Nc1nc(SCc2ccc(Br)cc2)c2ncn(C3OC(CO)C(O)C3O)c2n1 (configuration not stated) | 0 | ? | 0 | 0 | 0 | -
CC(C)(C)c1ccc(Oc2ccc(NC(=O)c3cccs3)cn2)cc1 | -80 | ? | 0 | 0 | ? | 0
COc1ccc(CCNC(=O)c2ccc3c(c2)N(Cc2ccccc2Cl)C(=O)c2ccccc2S3)cc1OC | - | 7.3µM | 0 | - | 6.5µM | 0
COC(=O)N1CCCCC1c1cc(C(=O)NCc2ccccc2)no1 (configuration not stated) | 0 | 0 | 0 | 0 | 0 | 0
CC1N=C2c3ccccc3N=C(SCC(=O)NCCc3ccccc3)N2C1=O (configuration not stated) | - | 0 | 0 | - | 0 | 0
Cc1ccc(C)n1-c1c(C(=O)NCCCN2CCN(c3ccc(F)cc3)CC2)sc2ncccc12 | - | ? | 0 | - | 21µM | 0
CCOC(=O)Cn1cc(/C=N/NC(=O)c2cc3ccccc3o2)c2ccccc21 | ? | ? | 0 | 0 | 0 | 0
CCCCCCn1cc(CN2CC(N3CCN(Cc4cccc(C)c4)CC3)CS2(=O)=O)nn1 (configuration not stated) | 0 | 23µM | 0 | 0 | ? | 0
CN(C(=O)CSc1nncn1C)C1CCCN(Cc2ccccc2F)C1 (configuration not stated) | 0 | 0 | 0 | 0 | 0 | 0
Cc1ccc(C(=O)N(CC(=O)NC2CCCCC2)c2ccccc2C)s1 | 0 | 23µM | 0 | 0 | ? | 0
CCOC(=O)C1(C)CCN1C(=O)c1ccc(C(=O)OC)cc1 (configuration not stated) | 0 | 0 | 0 | 0 | ? | 0
COc1ccc(C(=O)C[n+]2ccccc2Cl)cc1 | - | ? | - | - | ? | 0
Cc1cc(-c2nnc3n2N=C(C(C)(C)C)CS3)n[nH]1 | 0 | 0 | 0 | -52.0 | 0 | 0
Cc1cccc2cc(CN(C(=O)c3ccc(C(F)(F)F)cc3)C3CC3)c(N3CCC(O)CC3)nc12 | - | ? | - | - | 0[9.04 µM] | -
Fc1ccc(-c2csc3ncnc(Nc4ccc(N5CCOCC5)cc4)c23)cc1 | -57.6 | 23.1µM | 0 | 0 | 14.6µM | 0
COc1cc(NC(=O)c2ccc(-c3nc(CSc4ccccc4)c(C)o3)cc2)cc(OC)c1 | - | 14.6µM | 0 | - | 18.4µM | 14.1µM
Cc1nc(NCc2ccccc2)sc1C(=O)Nc1ccccc1 | 0 | ? | 0 | 0 | 0 | -
C[C@H](CO)N1C[C@H](C)[C@@H](CN(C)Cc2ccc3c(c2)OCO3)Oc2c(NC(=O)Cc3ccccc3)cccc2C1=O | 0 | 21µM | 0 | 0 | 23µM | 0
CCCOc1c(Br)cc(C(=O)OCC(=O)NC2CC2)cc1OC | 0 | 0 | 0 | 0 | 0 | 0
O=C(NC1(C(F)(F)F)N=C(c2ccccc2)N(Cc2ccccc2)C1=O)c1ccc(F)cc1 (configuration not stated) | - | ? | 0 | - | 21µM | 0
O=Nc1ccc(O)c2ncccc12 | -98 | 0.92µM | 0 | ? | 0.58µM | 0
